Screening data (PubChem)
Pf growth 48h: P. falciparum growth inhibition at 48 hours (one generation). P. falciparum luciferase growth in erythrocytes, 48 h. AID 504832. Potency, µM (series often up to 28.7 µM), without a hit: at the highest dose activity change, negative = inhibition, actives largely listed as inhibitors. 310,000 tested, 5.9% active; further: potency means the concentration at half of the fitted maximal effect; on the % scale 0 is the no-effect control and ±100 the full control effect
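Here the parasites carry a stable luciferase gene and grow inside erythrocytes in Albumax-based RPMI medium with compound for one erythrocytic cycle. Activity is scored as loss of luminescent signal.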
Giardia FBPA inh: blocks Giardia fructose-bisphosphate aldolase activity; Potency, µM (titrated, usually from 59.6 µM), for inactives: at the highest dose activity, negative = inhibition, usual class: inhibitors; AID 2451; 290,000 tested, 0.71% active; purified Giardia FBPA; further: potency means the concentration at half of the fitted maximal effect; on the % scale 0 is the no-effect control and ±100 the full control effect; nearly all actives have a fitted effect of over 55% in size
Target sequence (A8B2U2 whole entry, looked up): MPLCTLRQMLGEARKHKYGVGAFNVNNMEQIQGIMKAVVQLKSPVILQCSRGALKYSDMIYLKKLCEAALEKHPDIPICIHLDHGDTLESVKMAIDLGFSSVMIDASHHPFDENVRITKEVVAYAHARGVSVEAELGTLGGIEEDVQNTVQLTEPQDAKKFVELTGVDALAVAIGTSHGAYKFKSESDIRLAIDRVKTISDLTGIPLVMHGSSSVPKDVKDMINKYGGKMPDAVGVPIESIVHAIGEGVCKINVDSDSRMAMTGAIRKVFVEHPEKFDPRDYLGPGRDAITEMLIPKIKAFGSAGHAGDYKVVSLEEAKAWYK
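40 nM FBPA preincubated 10 min at RT with compound (up to 57.5 uM final), then substrate plus GAPDH/TPI/NAD/arsenate coupling and diaphorase/resazurin added. Fluorescence read after 20 min at RT, 525/598 nm.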
NS1 function inh: inhibitors of influenza NS1 protein function; AID 2326; Potency, µM (titrated, usually from 46.1 µM), without a hit: at the highest dose activity, positive = more growth; 270,000 tested, 0.4% active; calls by dose curve; further: potency means the concentration at half of the fitted maximal effect; actives are rising curves; nearly all actives have a fitted effect of over 50% in size
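Growth recovery, yeast-based: influenza A NS1 expressed in S. cerevisiae causes slow growth, and suppressors are detected by OD600. The parent strain without NS1 is used as positive control.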
Shiga inhibitor: Shiga toxin inhibition; Vero cells, Shiga toxin protein synthesis inhibition reporter; inhibition, % at 38.7 µM; 290,000 tested, 9.2% active; in the data active means inhibition mostly above about 28%, no sharp cut-off; inactive means mostly below about 43%; further: 0% is about no effect
Pf growth 96h: P. falciparum growth inhibition at 96 hour, primary screen for plastid delayed-death inhibitors; AID 504834; P. falciparum luciferase reporter growth, 96 h; Potency, µM (top dose mostly 28.7 µM), for inactives: top-dose activity change, negative = inhibition, most hits filed as inhibitors; 320,000 tested, 6.9% active; further: potency means the concentration at half of the fitted maximal effect; on the % scale 0 is the no-effect control and ±100 the full control effect
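Luminescence readout: decreased luciferase signal marks inhibited growth of reporter-expressing P. falciparum in infected red cells (2% hematocrit, 0.05% parasitemia final), exposed to compound two generations (96 h, 37 C, 5% CO2).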
Cycloheximide cs: counter-screen for Shiga toxin inhibitors: cycloheximide protein synthesis inhibition; AID 2314; max response, %; 300,000 tested, 12% active; cell reporter, cycloheximide protein synthesis inhibition counterscreen; in the data active means max response mostly above about 13%, no sharp cut-off; inactive means mostly below about 14%; further: read at 38.3 µM for the half of the compounds with a filed dose; 0% is about no effect
Numbers without * were called inactive; ? = inconclusive; · = no result given; [ ] = dose if it differs, or a comment. Compounds with a hit are over-represented: about 21% of the library has one in this group of screens. Unless noted, the call rests on the fitted dose curve; in most records, active means well fitted curve in the direction sought with a large enough effect; inconclusive means small, poorly fitted or top-dose-only effect, or another doubt; inactive means no such curve, though single readings can be large; an effect the other way counts as inactive or inconclusive.

SMILES	Pf growth 48h	Giardia FBPA inh	NS1 function inh	Shiga inhibitor	Pf growth 96h	Cycloheximide cs
COCCN(CC(=O)Nc1cccc(C)c1C)C(=O)c1ccc(S(=O)(=O)N2CCOCC2)cc1	?	·	·	·	-5.1%	·
Cc1cccc(C(=O)OCC(=O)Nc2c(C)n(C)n(-c3ccccc3)c2=O)c1	-26.6%	·	·	·	?	·
Cc1cc2oc(=O)cc(Cn3ccnc3)c2cc1Cl	8.5%	19.6%	1.2%	3.6	37.9%	-2.1
COc1ccc(C2c3ccc4ccccc4c3Oc3ncn4nc(Cc5ccccc5)nc4c32)cc1OC (stereo unspecified)	?	-1.4%	9.2%	-8.0	11.7%	3.0
Cc1onc(-c2ccccc2)c1C(=O)OCC(=O)NCc1ccc(F)cc1	-8.9%	0.9%	·	-7.9	-6.3%	5.2
CC1CN(C(=O)COC(=O)c2ccc(C#N)cc2)CC(C)O1 (stereo unspecified)	12.9%	-4.3%	6.8%	4.3	11.4%	-7.7
Fc1ccccc1-c1csc(-c2cccnc2)n1	115.7%	-7.6%	0.9%	37.8*	77.9%	47.8*
O=C(Nc1ccc(-c2ccco2)cc1)C1CCCN(Cc2ccc(CO)o2)C1 (stereo unspecified)	?	-0.5%	7.5%	-5.3	0.5%	9.0
O=C(OCC(=O)N1CCN(c2ccccc2)CC1)c1cc(Cl)ccc1[N+](=O)[O-]	-26.2%	·	-8.5%	-5.6	11.7µM*	9.8
CNc1oc(-c2ccc(C)cc2)nc1P(=O)(c1ccccc1)c1ccccc1	0.117µM*	-5.6%	3.0%	-9.3	14.7µM*	7.0
O=C1CN(C(=O)COc2ccc(Cl)cc2Cl)c2ccccc2N1	?	·	2.7%	18.7	40.0%	13.3
CC(=O)c1cccc(OCC(=O)NC2CCCCCC2)c1	-11.2%	·	·	·	28.5%	·
CSCC[C@H](NC(=O)[C@@H]1Cc2ccccc2CN1)C(=O)Nc1ccc2c(c1)OCO2	9.28µM*	-23.7%	4.8%	33.6	?	48.1*
O=C(O)c1ccc(NC2=C/C(=N/S(=O)(=O)c3ccccc3)c3ccccc3C2=O)cc1	?	?	·	-11.4	-22.4%	-6.1
CCN(CC)C(=O)CC(c1ccc(N(C)C)cc1)c1c(OC)cc(OC)c2ccc(=O)oc12 (stereo unspecified)	8.28µM*	-8.1%	-34.4%	16.0	10.4µM*	-4.3
Cc1ccc2c(c1)N(C)/C(=C/c1cccc[n+]1C)S2	5.3%[0.00184 µM]	-0.9%	-5.5%	5.8	0.465µM*	-1.9
S=C(Nc1ccc2c(c1)OCO2)Nc1ccc2c(c1)OCO2	10.0%	-27.2%	17.9%	66.3*	22.6%	54.5*
NNCc1cccc(O)c1	?	-3.4%	-14.9%	102.1*	?	34.6*
Cc1nn(Cc2noc(C(=O)NC3CCC(C)CC3)n2)c(C)c1Br (stereo unspecified)	12.9%	3.9%	-15.1%	-1.6	?	-6.2
Nc1ncnc2c1nc(Sc1ccc(Cl)cc1)n2[C@H]1O[C@@H]2COP(=O)(O)O[C@H]2[C@@H]1O	·	-0.6%	0.4%	·	·	·
O=C(/C=C/c1ccc(O)c(O)c1)c1ccc(O[C@@H]2O[C@H](CO)[C@@H](O)[C@H](O)[C@H]2O)c(O)c1O	·	?	·	25.3	·	15.8
CS(=O)(=O)Nc1cccc(-c2cncnc2-n2ccnc2)c1	·	-7.7%	·	·	·	·
CC[C@H](C)[C@H](NC(=O)[C@H](CC(=O)O)NC(=O)[C@H](CC(N)=O)NC(=O)[C@@H](NC(=O)[C@H](CCCNC(=N)N)NC(=O)[C@@H](NC(=O)[C@@H](NC(=O)[C@@H](NC(=O)[C@@H](NC(=O)[C@H](CCCCN)NC(=O)[C@@H](NC(=O)[C@H](CC(C)C)NC(=O)[C@@H](NC(=O)[C@H](CCCCN)NC(=O)[C@@H](NC(=O)[C@H](CC(=O)O)NC(=O)[C@H](CC(=O)O)NC(=O)[C@H](CCC(N)=O)NC(=O)[C@@H](NC(=O)[C@H](CCCCN)NC(=O)[C@H](CCC(N)=O)NC(=O)[C@@H](NC(=O)[C@@H]1CCCN1C(=O)[C@@H](N)C(C)C)[C@@H](C)CC)C(C)C)[C@@H](C)O)[C@@H](C)O)[C@@H](C)CC)[C@@H](C)O)[C@@H](C)CC)C(C)C)[C@@H](C)O)[C@@H](C)CC)C(=O)N[C@@H](CO)C(=O)N[C@@H](Cc1cnc[nH]1)C(=O)N[C@H](C(=O)N[C@@H](CCC(N)=O)C(=O)N[C@@H](CO)C(=O)N[C@H](C(=O)N[C@@H](CO)C(=O)N[C@@H](CO)C(=O)N[C@@H](CCCCN)C(=O)N[C@@H](CCC(N)=O)C(=O)N[C@@H](CCCCN)C(=O)O)C(C)C)[C@@H](C)O	·	3.5%	·	-4.0	·	-4.5
O=S(=O)(c1ccc2nc(Nc3ccccc3)ccc2c1)N1CCCCC1	10.4µM*	?	-15.0%	25.6	?	13.9*
Cc1cc(C)cc(Oc2cc(NC(=O)c3cn(C)nc3C)cc([N+](=O)[O-])c2)c1	·	-5.6%	-8.2%	-9.6	8.28µM*	-8.6
SMILES	Pf growth 48h	Giardia FBPA inh	NS1 function inh	Shiga inhibitor	Pf growth 96h	Cycloheximide cs
O=C1CCc2cc(NS(=O)(=O)c3ccc(Br)cc3)cc3c2N1CC3	-4.8%	·	·	·	-29.9%	·
CCOc1ccc(OCc2ccc(C(=O)NC(C)C)o2)cc1	?	5.8%	-10.6%	43.0*	11.7µM*	39.8*
COc1ccc(CNc2ccc([N+](=O)[O-])cn2)cc1	143.7%	3.0%	0.7%	59.1*	-24.8%	28.0*
Cc1nc2ccc(N=NC3=C(O)CC(C)(C)CC3=O)cc2s1	70.3%	-8.0%	-3.6%	110.4*	33.4%	95.8*
CCc1cc(=O)oc2c3c(cc(OCC(=O)N[C@H](C(=O)O)[C@H](C)CC)c12)OC(C)(C)CC3	?	3.0%	13.2%	-9.9	?	-2.1
Cc1cccn2c(/C=N/OCc3cccc(F)c3)c(-c3ccc(Cl)cc3)nc12	?	1.9%	12.6%	-6.0	?	-3.6
Cn1c(SCC(=O)N/N=C/c2ccc([N+](=O)[O-])s2)nnc1-c1ccc(Cl)cc1	10.4µM*	-3.2%	-44.1%	-11.1	5.22µM*	10.2*
Cc1cccc(NC(=O)CSc2nnc(-c3ccncc3)n2CC2CCCO2)c1 (stereo unspecified)	-4.9%	8.9%	-1.0%	-14.9	0.0%	-3.4
Cc1nc(-c2ccc(C(=O)Nc3cc(S(N)(=O)=O)ccc3C)cc2)cs1	-15.9%	2.6%	29.3%	55.9*	?	13.7*
Cc1cccc(CNc2ncnc3ccc(-c4ccccc4C#N)cc23)c1	·	-0.1%	·	·	·	·
CCN(CC)CCn1c(NCc2ccccn2)nc2ccccc21	·	?	-3.8%	11.1	-9.0%	-6.2
CCOc1ccccc1/C=N/NC(=O)CNC(=O)c1cccs1	-2.5%	-10.2%	·	13.4	15.6%	-4.5
O=C(Cc1ccccc1)NCC(=O)N/N=C/c1ccc([N+](=O)[O-])s1	?	-6.7%	19.4%	-2.8	5.22µM*	-1.4
O=C(Nc1cccnc1Cl)c1cccnc1Cl	·	2.3%	-0.1%	-11.1	25.5%	-3.6
C#CCOCCOCCOCCNc1nc(N2CCN(C(=O)CCCCCCCCCCNC(=O)Cn3cc(CCCCCN)nn3)CC2)nc(N2CCN(C(=O)CCCCCCCCCCNC(=O)Cn3cc(C[C@@H](C)O)nn3)CC2)n1	0.329µM*	·	·	·	0.294µM*	·
CCc1cc(=O)oc2cc(C)cc(OCC(=O)NCCCN3CCOCC3)c12	27.2%	1.4%	0.5%	-7.7	49.2%	7.5
COc1ccc2oc(C(=O)N3CCN(S(=O)(=O)c4cccc([N+](=O)[O-])c4)CC3)c(C)c2c1	?	·	-2.7%	5.5	8.28µM*	-2.2
COC(=O)C1=C(C)N(Cc2ccccc2)C2=C3C(=O)N(C)C(=O)C3[C@@](O)(C(=O)OC)C(=O)N2C1c1ccccc1 (stereo partly specified)	·	4.6%[12.9 µM]	·	·	·	·
COc1cccc(/C=N/NC(=O)c2c(C)nc3ccc(Cl)cn23)c1O	9.28µM*	-19.2%	-25.6%	6.1	1.6%	-1.2
Cc1c(-c2nc(N)nc(Nc3ccccc3)n2)oc2ccccc12	-47.4%	-3.9%	-54.2%	77.5*	?	39.1*
CSc1cccc(NC(=O)C2CCCN(c3ncnc4c3nc3n4CCCCC3)C2)c1 (stereo unspecified)	-26.3%	9.0%	1.4%	-4.4	0.0%	-4.0
Cc1cc(F)ccc1NC(=O)Nc1ccc2c(c1)OCO2	32.4%	·	2.3%	10.5	-11.6%	11.9*
CCCCc1nnc(NC(=O)COc2ccc3c(C)cc(=O)oc3c2)s1	1.8%	2.7%	2.2%	7.9	66.5%	9.8
Oc1cccc(O)c1	-10.8%	8.5%	·	·	-18.4%	·
CCCCn1c(N)c(N(Cc2ccccc2OC)C(=O)c2ccc(N3CCCC3=O)cc2)c(=O)[nH]c1=O	-19.9%	·	·	·	?	·
